Compounds with a hit are over-represented: about 4% of the library has one in this group of screens.
Beta apoptosis – inhibitors of cytokine-induced beta cell apoptosis, primary screen, luminescence; hit rate 0.8% among 300,000; protection from apoptosis, % (no concentration beside the values); INS-1E cytokine-induced death, ATP luminescence, 48 h; percent of positive-control rescue, neutral wells zero; AID 435005, 2010;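 active means Every replicate reaches about 75%, or at least half do and their mean reaches it too, limit read from the data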;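 further: 0% = cytokine-treated negative control wells and 100% = positive control rescue; higher means more ATP so stronger rescue from cytokine killing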
CSC inhib – cancer stem cell viability inhibitors, primary screen, luminescence | cancer stem cell-like cells viability | inhibition, % at 7.5 µM | hit rate 1.1% among 300,000; in the data active means inhibition above about 75%; tested in HMLE shEcad cells
Mdm2-MdmX inh – inhibitors of human Mdm2-MdmX association, primary screen, cell-based, luminescence, split luciferase, SaOS-2, uHTS. hit rate 3% among 330,000. AID 485346, 2010. SaOS-2 split-luciferase Mdm2/MdmX complementation. inhibition, % at 8 µM;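 active means inhibition of at least 50% at 8 µM in the primary screen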
Shn3 inh set2 – reduction of Shn3 3'UTR firefly luciferase signal, primary screen, Schnurri-3 inhibitor project, cell-based, Clone20 osteoblasts, set 2. Clone20 osteoblast Shn3 3'UTR firefly luciferase, 24 h. inhibition, % at 12.5 µM. hit rate 0.52% among 360,000;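 active means mean inhibition of at least 75% with every replicate also reaching 75%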;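 further: 0% = median of neutral control wells and 100% = pilot-screen positive control compound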
Gli-Sufu antag – Gli-Sufu pathway antagonists, primary screen, luciferase luminescence, Sufu-KO-LIGHT cells, uHTS. Sufu-KO-LIGHT fibroblasts, Gli luciferase reporter luminescence. hit rate 0.74% among 340,000. inhibition, % at 5 µM;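 active means inhibition above about 55%, limit read from the data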;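 further: 0% = DMSO-treated cells and 100% = wells with medium but no cells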
PAX8 inh HTS – inhibitors of PAX8-driven TPO luciferase reporter, primary screen, RMG-I cells, single concentration; SteadyGlo, 24 h; inhibition, % at 12.6 µM; hit rate 1.2% among 360,000;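 active means mean replicate inhibition at least 60% with every replicate also reaching 60%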;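 further: luciferase light reporting Pax8 driven TPO promoter activity; plate controls were median of neutral control wells for no effect and mitoxantrone controls for full effect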
Mdm2 MdmX conf – Mdm2-MdmX complex disruptors, retested hits, confirmation, luminescence, single concentration; inhibition, % at 8 µM; Mdm2-MdmX binding, luminescent assay; shares compounds with Mdm2-MdmX inh; hit rate 55% among 10,000; in the data active means inhibition above about 40%
FLuc counter – full-length luciferase signal inhibition, confirmation, counter-screen for Mdm2/MdmX interaction inhibitor project, cell-based, single concentration, SaOS-2; shares compounds with Mdm2-MdmX inh; SaOS-2 full-length luciferase counterscreen, luminescence; inhibition, % at 8 µM; hit rate 77% among 6,200; AID 504607, 2011;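 active means mean inhibition at 8 µM reaching about 37%, which flags the compound as non-specific, limit read from the data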;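 further: p53-null SaOS-2 cells with luciferase driven by a doxycycline-inducible promoter; compound on cells about two nights before reading with doxycycline added after day one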
Starred values were filed as active, the others as inactive.

What do the screens show for `Cc1ccc(CN(C)C[C@H]2OCc3cn(nn3)CCCC(=O)N([C@H](C)CO)C[C@@H]2C)cc1`?
PAX8 inh HTS: -7

What do the screens show for `Cc1ccc(C(NC(=O)N2CCOCC2)=C(Cl)Cl)cc1F`?
Beta apoptosis: -12; CSC inhib: 40; Mdm2-MdmX inh: 51*; Shn3 inh set2: 54; Gli-Sufu antag: -2; Mdm2 MdmX conf: 12

What do the screens show for `O=C(Nc1ccc([N+](=O)[O-])cc1)Nc1ccc(Cl)cc1F`?
Beta apoptosis: 108*; CSC inhib: -6; Mdm2-MdmX inh: 87*; Shn3 inh set2: 71; Gli-Sufu antag: 28; PAX8 inh HTS: 2; Mdm2 MdmX conf: 91*; FLuc counter: 73*

What do the screens show for `FC(F)(F)c1cc(CO[C@@H]2CCCN[C@@H]2c2ccccc2)cc(C(F)(F)F)c1`?
Beta apoptosis: 16; CSC inhib: 15; Mdm2-MdmX inh: 59*; Shn3 inh set2: -15; Gli-Sufu antag: -8; PAX8 inh HTS: -20; Mdm2 MdmX conf: 30

How did Brc1cc(Br)c2ncnc(N3CCCCC3)c2c1 do in these assays?
Beta apoptosis: 13; CSC inhib: 84*; Mdm2-MdmX inh: 89*; Shn3 inh set2: 15; Gli-Sufu antag: 5; Mdm2 MdmX conf: 64*; FLuc counter: 28

What do the screens show for `C[C@@H]1CN([C@@H](C)CO)C(=O)c2cc(NC(=O)NC3CCCCC3)ccc2O[C@@H](C)CCCCO[C@@H]1CN(C)S(=O)(=O)c1cccs1`?
PAX8 inh HTS: 0

What do the screens show for `COCC(=O)N1[C@@H]2c3ccc(-c4ccc(F)cc4)c(=O)n3C[C@@H]2[C@@H](CO)[C@@H]1C(=O)Nc1ccccc1`?
PAX8 inh HTS: -20

How did CCC(=O)N1[C@H](CO)[C@@H](c2ccccc2)[C@@H]1CN(CC)C(=O)c1ccccc1 do in these assays?
PAX8 inh HTS: 3

How did COc1ccc(S(=O)(=O)N[C@@H]2CC[C@@H](CC(=O)N3CCN(c4ccccc4)CC3)O[C@H]2CO)cc1 do in these assays?
PAX8 inh HTS: 4

What do the screens show for `Cc1ccc(S(=O)(=O)N[C@H]2CC[C@@H](CCNC(=O)CN3CCOCC3)O[C@H]2CO)cc1`?
PAX8 inh HTS: -9

What do the screens show for `C[C@@H]1CN([C@@H](C)CO)C(=O)c2cccc(NC(=O)NC3CCCCC3)c2O[C@H]1CN(C)Cc1ccc(C(=O)O)cc1`?
PAX8 inh HTS: 2

What do the screens show for `CN1c2ccc(C3=CCCCC3)cc2[C@H]2[C@H](CCN2C(=O)C2CCCCC2)[C@H]1CO`?
PAX8 inh HTS: -8

Results for C[C@H](CO)N1C[C@H](C)[C@H](CN(C)Cc2ccc(C(=O)O)cc2)OCCCC[C@H](C)Oc2ccc(NC(=O)Nc3ccccc3)cc2C1=O ?
PAX8 inh HTS: 6

Results for O=[N+]([O-])c1ccc(NC(=S)NCCc2ccc(Cl)cc2)cc1 ?
Beta apoptosis: 87*; CSC inhib: 196*; Mdm2-MdmX inh: 93*; Shn3 inh set2: -1; Gli-Sufu antag: -17; Mdm2 MdmX conf: 81*; FLuc counter: 46*

Screening results as filed in PubChem BioAssay.
